# Laboratory results published in PubChem BioAssay (Tox21).
# Inconclusive results are not listed. Where a call stands in place of a potency, no number is given. A number with no mark means an inactive call. The source made the active and inactive calls. The call rests on the fitted dose curve.
# Experiment: qHTS assay to identify small molecule agonists of the NFkB signaling pathway - cell viability counter screen (AID 1159515); further: nearly all actives have a fitted effect of over 55% in size
# Conditions: NFkB-bla ME-180 viability, CellTiter-Glo luminescence, 5 h; series mostly up to 61 µM
# Text: National Center for Advancing Translational Sciences [NCATS]
# NIH Chemical Genomics Center [NCGC]
# U.S. Environmental Protection Agency [EPA]
# National Institutes of Environmental Health Sciences [NIEHS]
# National Toxicology Program [NTP]
# U.S. Food and Drug Administration [FDA]
# Transcription factors and their stimulated target gene expression play pivotal roles across many cellular processes including responses to environmental stimuli. Proper regulation of associated pathways is critical to maintain cell health and function. Constitutive activation of transcription factor pathways has been implicated in tumors as it may block cellular functions such as apoptosis and lead to invasion and metastasis. One important transcription factor that stimulates gene expression in response to cytokines, UV radiation, and other stimuli is nuclear factor-kappa B (NFkB). To measure activation of the NFkB pathway, the CellSensor NFkB-bla ME-180 cell line (Life Technologies, Carlsbad, CA) that stably expresses beta-lactamase reporter gene under the regulation of a NF-kB response element was used. This assay allows measurement of the NFkB pathway activity induced by compounds in a ME-180 cell line. This system quantitates NF-kB activity using a FRET-based assay system where beta-lactamase expression disrupts FRET, allowing for fluorescent measurement of activity. This cell line has been used to screen the Tox21 10K compound library and to identify compounds that induce the NFkB pathway activity. The cytotoxicity of the Tox21 compound library against the NFkB-bla ME-180 cell line was tested in parallel by measuring cell viability using the CellTiter-Glo assay in the same wells.
# Tox21 Assay Protocol Summary:
# NFkB-bla ME-180 cells were dispensed at 2,000 cells/6 uL of assay medium per well into black wall/clear-bottom 1536-well plates using a Multidrop Combi (ThermoFisher Scientific, Waltham, MA) dispenser. After the assay plates were incubated at 37 C and 5% CO2 for an overnight, 23 nL of compounds dissolved in DMSO, positive controls or DMSO only was transferred to the assay plate by a Pintool station (Kalypsys, San Diego, CA). The assay plates were incubated at 37 C and 5% CO2 for 5 hr. One uL of LiveBLAzer B/G FRET substrate (Life Technologies) was added using a Flying Reagent Dispenser (Aurora Discovery, San Diego, CA) and the plates were incubated at room temperature for 1.5 hr. Fluorescence intensity (405 nm excitation, 460 nm and 530 nm emissions) was measured using an Envision plate reader (PerkinElmer, Shelton, CT). For cytotoxicity, 3 ul/well of CellTiter-Glo reagent was added into the assay plates using an FRD. After 30 min incubation at room temperature, the luminescence intensity was measured using a ViewLux plate reader (PerkinElmer).
Structure (SMILES),Potency,"activity, negative = cytotoxic"
O=c1oc2cc(O)ccc2c2oc3cc(O)ccc3c12,inactive,–
COc1cc2nc(N3CCN(C(=O)c4ccco4)CC3)nc(N)c2cc1OC,inactive,–
CCCCCCCCCCCC(=O)OCC(C)OC(=O)CCCCC(=O)O (stereo not given),inactive,–
Cc1ccc(C)cc1,inactive,–
NC(=O)c1cccc([N+](=O)[O-])c1,inactive,–
O=C(O)CN(CCN(CC(=O)O)CC(=O)O)CC(=O)O,–,-2.83% [at 3.12 µM]
CCc1oc2ccccc2c1C(=O)c1cc(I)c(O)c(I)c1,inactive,–
CC(=O)CC(=O)Nc1ccc(S(=O)(=O)O)cc1,inactive,–
O=C(O)Cc1ccc2c(c1)C(=O)c1ccccc1CO2,inactive,–
C#C[C@]1(OC(C)=O)CC[C@H]2[C@@H]3CCC4=C[C@@H](OC(C)=O)CC[C@@H]4[C@H]3CC[C@@]21C,inactive,–
CN(C)Cc1cc(C(C)(C)C)c(O)c(C(C)(C)C)c1,inactive,–
ClCCl,inactive,–
CC(C)(c1cc(Br)c(OCC(Br)CBr)c(Br)c1)c1cc(Br)c(OCC(Br)CBr)c(Br)c1 (stereo not given),inactive,–
CC1(C)[C@@H](O)CC[C@]2(C)[C@H]3C(=O)C=C4[C@@H]5C[C@@](C)(C(=O)O)CC[C@]5(C)CC[C@@]4(C)[C@]3(C)CC[C@@H]12,inactive,–
CCCCCC/C=C\CCCCCCCC(=O)O,inactive,–
O=C(/C=C/c1ccc(O)c(O)c1)O[C@@H](C(=O)O)[C@@H](OC(=O)/C=C/c1ccc(O)c(O)c1)C(=O)O,inactive,–
O=[N+]([O-])c1ccc(F)c(Cl)c1,inactive,–
CC(CCc1ccccc1)NCC(O)c1ccc(O)c(C(N)=O)c1 (stereo not given),inactive,–
COc1cc(C)ccc1O,inactive,–
O=C(/C=C/c1ccccc1)OC/C=C/c1ccccc1,inactive,–

Structure (SMILES),Potency,"activity, negative = cytotoxic"
Cc1c(C)c([N+](=O)[O-])c(C(C)(C)C)c([N+](=O)[O-])c1C,inactive,–
CC(=O)Oc1cc2c(s1)CCN(C(C(=O)C1CC1)c1ccccc1F)C2 (stereo not given),inactive,–
CCC(=O)OC(=O)CC,inactive,–
Nc1nc(-c2ccccc2)cs1,inactive,–
CCCCC(CC)COC(=O)CCCCC(=O)OCc1ccccc1 (stereo not given),inactive,–
OC1CCCc2ccccc21 (stereo not given),inactive,–
Cc1cccc2cccnc12,inactive,–
O[C@@H]([C@H](O)[C@H](O)CBr)[C@H](O)CBr,inactive,–
Nc1ccc(NCCO)c([N+](=O)[O-])c1,inactive,–
CCCC(=O)OC(C)(C)Cc1ccccc1,inactive,–
OCCN1CCN(CCCN2c3ccccc3Sc3ccc(C(F)(F)F)cc32)CC1,inactive,–
O=C(c1ccc(O)c(O)c1)c1ccc(O)cc1O,inactive,–
O=C1CCc2cc(OCCCCc3nnnn3C3CCCCC3)ccc2N1,inactive,–
CC(C)OC(=O)C(O)(CC(=O)O)CC(=O)O,inactive,–
CCCCCCCCCCCCOCCOCCOCCOCCOCCOCCOCCOCCOCCO,inactive,–
CCC(C)[O-].CCC(C)[O-].CCOC(=O)/C=C(/C)[O-].[Al+3],inactive,–
Fc1ccc(C(c2ccc(F)cc2)N2CCNCC2)cc1,inactive,–
CN(C)[C@@H](CCOc1cccc2ccccc12)c1ccccc1,inactive,–
C=C(C)C(=O)OCCCCCCCCCC,inactive,–
CCCCNS(=O)(=O)c1ccc(C)cc1,inactive,–
